# Results from the supplement of paper PMC9942566.
# ± gives the standard deviation of the averaged measurements.
# Test system: Serratia marcescens K904 PosmB-luxCDABE reporter (pMQ747)
# Assay: PosmB-lux reporter fold induction (RLU/OD600 relative to no-compound control), highest over Biolog concentrations; higher = stronger Rcs reporter activation
# Details: wild type K904; 4 h
# Procedure: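 Serratia marcescens K904 (wild type) or its isogenic ΔrcsB mutant, carrying the Rcs-dependent PosmB-luxCDABE reporter plasmid pMQ747, was grown in LB at OD600 0.1 in Biolog Phenotype MicroArray plates PM11-20 for 4 h at 30-32°C. Each compound is present at 3-4 proprietary concentrations (not stated); per the Fig. S1 legend the value given is the highest fold over those wells. Three independent trials.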
row,SMILES,PosmB-lux reporter fold induction
1,"OC(CCN1CCCCC1)(c1ccccc1)c1ccccc1 [pridinol] (Biolog plate: PM20, well positions: F9-12)",2.86 ± 0.61
2,"CSCCC(N)C(=O)NO (racemic) [DL-methionine hydroxamate] (Biolog plate: PM17, well positions: F5-8)",1.74 ± 0.48
3,"c1ccc(-c2ccccn2)nc1 [2,2'-Dipyridyl] (Biolog plate: PM13, well positions: B5-8)",1.97 ± 0.26
4,"CCN(CC)CCOC(=O)c1ccc(N)cc1 [Procaine] (Biolog plate: PM15, well positions: A2-4)",1.21 ± 0.28
5,"CC(C)(C)CC(C)(C)c1ccc(OCCOCC[N+](C)(C)Cc2ccccc2)cc1 [Benzethonium chloride] (Biolog plate: PM12, well positions: E9-12)",2.27 ± 0.38
6,"CC(CN1c2ccccc2Sc2ccccc21)N(C)C (stereo not given) [Promethazine] (Biolog plate: PM14, well positions: H5-8)",4.68 ± 1.8
7,"Nc1ccc(S(=O)(=O)Nc2nccs2)cc1 [Sulfathiazole] (Biolog plate: PM12, well positions: F5-8)",1.88 ± 0.029
8,"Cn1nnnc1SCC1=C(C(=O)O)N2C(=O)[C@@H](NC(=O)[C@H](OC=O)c3ccccc3)[C@H]2SC1 [cefamandole nafate] (Biolog plate: PM17, well positions: G5-8)",1.96 ± 0.53
9,"CC1(C)S[C@@H]2[C@H](NC(=O)C(C(=O)O)c3ccccc3)C(=O)N2[C@H]1C(=O)O (stereo not given in full) [Carbenicillin] (Biolog plate: PM14, well positions: G5-8)",42 ± 28
10,"CC1=CC(=O)c2ccccc2C1=O [Menadione] (Biolog plate: PM15, well positions: G9-12)",3.74 ± 0.73
11,"CO[C@@]1(NC(=O)C(C(=O)O)c2ccc(O)cc2)C(=O)N2C(C(=O)O)=C(CSc3nnnn3C)CO[C@@H]21 (stereo not given in full) [Moxalactam] (Biolog plate: PM13, well positions: H5-8)",1.69 ± 0.24
12,"CC(=O)OCC1=C(C(=O)O)N2C(=O)[C@@H](NC(=O)Cc3cccs3)[C@H]2SC1 [Cephalothin] (Biolog plate: PM11, well positions: H1-4)",1.36 ± 0.043
13,"Oc1c(I)cc(Cl)c2cccnc12 [5-chloro-7-iodo-8-hydroxy-quinoline] (Biolog plate: PM16, well positions: A9-12)",1.27 ± 0.55
14,"O=C1CN(/N=C/c2ccc([N+](=O)[O-])o2)C(=O)N1 [Nitrofurantoin] (Biolog plate: PM14, well positions: E5-8)",2.33 ± 0.28
15,"CN1CCN(CCCN2c3ccccc3Sc3ccc(C(F)(F)F)cc32)CC1 [Trifluoperazine] (Biolog plate: PM13, well positions: G9-12)",1.34 ± 0.17
16,"CC1(C)S[C@@H]2[C@H](NC(=O)COc3ccccc3)C(=O)N2[C@H]1C(=O)O.CN(C)[C@@H]1C(O)=C(C(=O)NCN2CCN(CCO)CC2)C(=O)[C@@]2(O)C(O)=C3C(=O)c4c(O)cccc4[C@@](C)(O)[C@H]3C[C@@H]12 [Penimepicycline] (Biolog plate: PM12, well positions: B5-8)",3.22 ± 1.1
17,"OB(O)O [Boric acid] (Biolog plate: PM14, well positions: C1-4)",1.77 ± 1.2
18,"CC1(C)S[C@@H]2[C@H](NC(=O)C(C(=O)O)c3ccccc3)C(=O)N2[C@H]1C(=O)O (stereo not given in full) [Carbenicillin] (Biolog plate: PM12, well positions: A9-12)",2.2 ± 0.17
19,"CC1(C)S[C@@H]2[C@H](NC(=O)[C@H](NC(=O)N3CCNC3=O)c3ccccc3)C(=O)N2[C@H]1C(=O)O [Azlocillin] (Biolog plate: PM13, well positions: B1-4)",1.96 ± 0.43
20,"O=C(O)c1cc(O)c(O)c(O)c1 [gallic acid] (Biolog plate: PM19, well positions: A5-8)",1.46 ± 0.28

row,SMILES,PosmB-lux reporter fold induction
1,"N=C(NCCCCCCNC(=N)NC(=N)Nc1ccc(Cl)cc1)NC(=N)Nc1ccc(Cl)cc1 [chlorhexidine] (Biolog plate: PM19, well positions: C1-4)",1.21 ± 0.081
2,"CC(C)NCC(O)COc1cccc2ccccc12 (racemic) [D,L-propranolol] (Biolog plate: PM20, well positions: B5-8)",5.54 ± 2.8
3,"CCS(=O)(=O)CCn1c([N+](=O)[O-])cnc1C [tinidazole] (Biolog plate: PM18, well positions: F5-8)",1.53 ± 0.081
4,"[Cl][Mn][Cl] [Manganese chloride] (Biolog plate: PM13, well positions: G5-8)",1.25 ± 0.2
5,"CN(C)C(=O)/N=N/C(=O)N(C)C [diamide] (Biolog plate: PM16, well positions: D5-8)",1.26 ± 0.35
6,"CCCCCCCC[N+](C)(CCCCCCCC)CCCCCCCC [methyltrioctyl-ammonium chloride] (Biolog plate: PM19, well positions: B1-4)",1.17 ± 0.32
7,"O=C(O)c1ccccc1S [Thiosalicylic acid] (Biolog plate: PM17, well positions: A9-12)",1.12 ± 0.27
8,"O.O=S(=O)([O-])[O-].O=S(=O)([O-])[O-].O=S(=O)([O-])[O-].[Al+3].[Al+3] [aluminum sulfate] (Biolog plate: PM16, well positions: F9-12)",1.33 ± 0.3
9,"COc1cc(NS(=O)(=O)c2ccc(N)cc2)ncn1 [sulfamono-methoxine] (Biolog plate: PM17, well positions: C9-12)",1.35 ± 0.34
10,"Cc1onc(-c2ccccc2Cl)c1C(=O)N[C@@H]1C(=O)N2[C@@H]1SC(C)(C)[C@@H]2C(=O)O [Cloxacillin] (Biolog plate: PM11, well positions: B5-8)",2.22 ± 0.62
11,"CO[C@@H]1[C@@H](O[C@@H]2O[C@H](C)[C@@H](O[C@H]3C[C@@](C)(O)[C@@H](OC(=O)CC(C)C)[C@H](C)O3)[C@H](N(C)C)[C@H]2O)[C@@H](CC=O)C[C@@H](C)[C@@H](O)/C=C/C=C/C[C@@H](C)OC(=O)C[C@H]1OC(C)=O [josamycin] (Biolog plate: PM19, well positions: A2-4)",1.27 ± 0.74
12,"CCc1cc(C(N)=S)ccn1 [ethionamide] (Biolog plate: PM17, well positions: B9-12)",0.853 ± 0.16
13,"CCCCCCCCCCCC[N+](C)(C)CCCS(=O)(=O)[O-] [lauryl sulfobetaine] (Biolog plate: PM19, well positions: G1-4)",2.95 ± 1.1
14,"CC[C@H]1OC(=O)[C@H](C)[C@@H](O[C@H]2C[C@@](C)(OC)[C@@H](O)[C@H](C)O2)[C@H](C)[C@@H](O[C@@H]2O[C@H](C)C[C@H](N(C)C)[C@H]2O)[C@](C)(O)C[C@@H](C)C(=O)[C@H](C)[C@@H](O)[C@]1(C)O [Erythromycin] (Biolog plate: PM11, well positions: F5-8)",1.38 ± 0.32
15,"NCC(=O)NO [glycine hydroxamate] (Biolog plate: PM16, well positions: H1-4)",2.05 ± 0.2
16,"O=C(N[C@H](CO)[C@H](O)c1ccc([N+](=O)[O-])cc1)C(Cl)Cl [Chloramphenicol] (Biolog plate: PM14, well positions: F1-4)",2.41 ± 1.1
17,"CN(C)[C@@H]1C(O)=C(C(=O)NCN2CCCC2)C(=O)[C@@]2(O)C(O)=C3C(=O)c4c(O)cccc4[C@@](C)(O)[C@H]3C[C@@H]12 [Rolitetracycline] (Biolog plate: PM13, well positions: D9-12)",1.49 ± 0.23
18,"CSc1ccc2c(c1)N(CCC1CCCCN1C)c1ccccc1S2 (stereo not given) [thioridazine] (Biolog plate: PM20, well positions: C1-4)",0.902 ± 0.17
19,"CN(C)[C@@H]1C(O)=C(C(N)=O)C(=O)[C@@]2(O)C(O)=C3C(=O)c4c(O)cccc4[C@@](C)(O)[C@H]3C[C@@H]12 [Tetracycline] (Biolog plate: PM12, well positions: A5-8)",1.53 ± 0.2
20,"CCn1cc(C(=O)O)c(=O)c2cnc(N3CCNCC3)nc21 [pipemidic acid] (Biolog plate: PM18, well positions: B5-8)",1.46 ± 0.24
